Out of some 6,200 compounds screened, about 2,900 (47%) were called active. Rule as the data show it: active = inhibition above about 50%; inactive = the rest. The set was probably picked from earlier hits. Some of the results follow.
Test: Mycobacterium tuberculosis growth inhibition, primary screen (AID 1259343)
Conditions: inhibition: at 10 µM, hits give high values; outcome: 10 uM

Structure (SMILES) | inhibition
CSc1nnc(SCc2cc(C)no2)s1 | 27.2% (inactive)
C#CCN(CC=C)C(=O)c1cc(COc2cccc(C(F)(F)F)c2)on1 | 26.3% (inactive)
Cc1cc(C(=O)NCCc2ccc(Cl)cc2)c(C)o1 | 88.2% (active)
Clc1ccc(CSc2ncccn2)cc1 | 55.1% (active)
CNc1cc(C)nc(NCc2cc(C)cc3c(C)c(C)[nH]c23)n1 | 41.1% (inactive)
CC(C)c1nc(SCC(=O)N(C)CCOc2ccc(Cl)cc2)n[nH]1 | 34.8% (inactive)
CCCCc1ccc(-n2c(C)c(C)n3c4c(=O)n(CCCO)c(=O)n(C)c4nc23)cc1 | 46.3% (inactive)
NC(=S)NN=Cc1ccc(Cl)cc1Cl | 86% (active)
CC(=O)c1cc(CN2CCC(C(=O)Nc3cccc(-c4cccc(F)c4)c3)CC2)cs1 | 91.3% (active)
O=C(Cc1csc(COc2ccc(Cl)cc2)n1)NC12CC3CC(CC(C3)C1)C2 | 49.5% (inactive)
OC(COc1ccc(Cl)cc1)CSc1ccc(Br)cc1 (stereo unspecified) | -20.4% (inactive)
N#CC1(NC(=O)c2cnc(-c3ccc4c(c3)OCO4)s2)CCCC1 | 86.4% (active)
COc1ccc(-c2cc(C(=O)O)sc2C)cc1 | 67.1% (active)
C=CCOc1ccc(/C=N\O)cc1Cl | 86.2% (active)
c1csc(-c2nnc(SCc3ccc4c(c3)OCO4)n2C2CC2)c1 | -34.7% (inactive)
Cc1cc(NC(=O)CSc2nc3ccccc3c(=O)n2C2CCCC(C)C2C)on1 (stereo unspecified) | 9.06% (inactive)
Cc1cc(=O)[nH]c(-n2nc(C)cc2NC(=O)c2ccc(C(F)(F)F)cc2)n1 | 98.6% (active)
CC(C)Cn1ccnc1NC(=O)c1cccc(C(F)(F)F)c1 | 52.5% (active)
CN(CC(=O)Nc1sc2c(c1C#N)CCCCC2)Cc1ccco1 | 49.1% (inactive)
C=Cc1ccc(CSc2nccn(-c3ccc(C)cc3)c2=O)cc1 | 95.7% (active)
COc1cccc(C(C)N(C)Cc2nc(Cc3cccc(F)c3)no2)c1 (stereo unspecified) | 65.5% (active)
COC(=O)C1C(c2ccccc2)C2(c3ccccc3)C(C)(C)C12C(=O)OC (stereo unspecified) | 10.3% (inactive)

Structure (SMILES) | inhibition
Cn1c(=O)c([N+](=O)[O-])c(N2CCN(Cc3ccc(Cl)cc3Cl)CC2)c2ccccc21 | 40.7% (inactive)
CN(Cc1ccc2c(c1)OCCO2)Cc1cc(-c2ccccc2)no1 | 37.6% (inactive)
Cc1sc(NC(=O)CC(C)(C)CC(=O)Nc2sc(C)c(C)c2C(=O)O)c(C(=O)O)c1C | 29.4% (inactive)
Nc1ccn2ncc([P+](c3ccccc3)(c3ccccc3)c3ccccc3)c2n1 | 24% (inactive)
CCc1c(C)nc(-n2nc(C)cc2NC(=O)c2ccccc2)[nH]c1=O | -16.5% (inactive)
O=C(NCC1CCCC1)c1csc(Br)c1 | 95.4% (active)
CC(C)Oc1ncc(C(=O)N2CCc3ccc(O)cc3C2)cc1Cl | 33.5% (inactive)
CC(NC(=O)COc1ccc(C(F)(F)F)cc1)c1cccc(F)c1 (stereo unspecified) | 9.32% (inactive)
NC(Cc1ccc(C(F)(F)F)cc1)c1csc(Nc2nccc(C(F)(F)F)n2)n1 (stereo unspecified) | 94.8% (active)
Cc1cc(NS(=O)(=O)c2cc(Cl)ccc2Cl)no1 | 43.7% (inactive)
O=C(O)c1c[nH]c2c(Cl)c(Cl)ccc2c1=O | 81.6% (active)
Cc1c(CCCl)c(Cl)n2c(nc3ccccc32)c1C#N | 56.3% (active)
O=C(O)c1cnc(-c2ccc(C(F)(F)F)cc2)s1 | 60.4% (active)
Cc1cccc2cc(C(=O)N3C[C@H]4CC=CC[C@H]4C3)oc12 | 72.4% (active)
c1ccc(CCNc2nc(-c3ccco3)nc3ccccc23)cc1 | 8.49% (inactive)
CC(O)CNCCCCOc1ccc(OCc2ccccc2)cc1 (stereo unspecified) | 96.8% (active)
O=C(CCl)NC(=O)NCc1cccs1 | -19.2% (inactive)
Nc1c(C(=O)CCC(=O)O)oc2ccc(Cl)cc12 | 20.1% (inactive)
Cc1cc(N2CC[C@@H](c3ccc4c(c3)OCO4)[C@H](O)C2)nc2cc(F)ccc12 | 11.3% (inactive)
Cc1cccc(SC2CCN(c3nncc(-c4ccccc4)n3)CC2)c1 | 32.6% (inactive)
CN(Cc1csc(-c2cccs2)n1)c1ccc(-c2nccn2C)nn1 | 68.3% (active)
CCOc1ccccc1CNC(=O)c1ccc(-c2cc(-c3ccc(Cl)cc3Cl)[nH]n2)cc1 | 31.1% (inactive)

Structure (SMILES) | inhibition
CCCC(C)NC(=O)CSc1nnc(-c2ccc(Cl)cc2)o1 (stereo unspecified) | 95.8% (active)
FC(F)Oc1ccc(-c2csc(=Nc3cccnc3)n2C2CC2)cc1 | 80.6% (active)
COc1cccc(Nc2nc(C(N)Cc3ccc(Cl)cc3)cs2)n1 (stereo unspecified) | 80.4% (active)
CN[C@H](CC(C)C)C(=O)N[C@H]1C(=O)N[C@@H](CC(N)=O)C(=O)N[C@H]2C(=O)N[C@H]3C(=O)N[C@H](C(=O)N[C@H](C(=O)O)c4cc(O)cc(O)c4-c4cc3ccc4O)[C@H](O)c3ccc(c(Cl)c3)Oc3cc2cc(c3O[C@@H]2O[C@H](CO)[C@@H](O)[C@H](O)[C@H]2O[C@H]2C[C@](C)(N)[C@H](O)[C@H](C)O2)Oc2ccc(cc2Cl)[C@H]1O | 49.3% (inactive)
O=C(c1cc(COc2cccc(C(F)(F)F)c2)on1)N1CCCC(CCCO)C1 (stereo unspecified) | 47.5% (inactive)
CN(Cc1ccccc1)Cc1cc(C(=O)NCc2cccc(F)c2F)no1 | 38.5% (inactive)
CCOC(=O)c1c(C)nn(-c2ccc(C(=O)NC3CCC(C)CC3)cc2)c1C (stereo unspecified) | 38.6% (inactive)
CCOc1ccc(N=C2NC(=O)C(CC(=O)c3ccccc3)S2)cc1 (stereo unspecified) | 54.9% (active)
CCC(Cc1c(I)cc(I)c(N)c1I)C(=O)O (stereo unspecified) | 84.2% (active)
O=S(=O)(Nc1cc(F)ccc1F)c1cc(Cl)cc(Cl)c1 | 64.2% (active)
Cc1ccc2c(=O)c(-c3cccc(C(F)(F)F)c3)coc2c1 | 57.7% (active)
C=CCSc1nn2c(=O)c3ccccc3nc2s1 | 97.6% (active)
O=c1c(Cl)c(Oc2ccccc2)cnn1Cc1ccccc1 | 24.6% (inactive)
O=S(=O)(Nc1nc2ccccc2nc1OCC(F)(F)F)c1cccs1 | 71.9% (active)
O=C(Nc1cccc(-c2cccc(Cl)c2)c1)C1CCN(C(=O)C2CCOC2)CC1 (stereo unspecified) | 71% (active)
CN(C)C(=O)CSc1nnc(-c2ccc(Br)cc2)o1 | 78.2% (active)
Cc1ccc(C)c(COc2cccn3c(CCNC(=O)COCc4ccccc4)cnc23)c1 | 33.6% (inactive)
CCN(Cc1ccccc1)C(=O)c1ccc(-c2ccccc2)nc1N1CCOCC1 | 20.4% (inactive)
CCc1nc2ccc(C(=O)NCCOc3ccc(OC)cc3)cn2c1N(C=O)Cc1ccc(OC)cc1 | 47% (inactive)
CC(C)C1CC(=NNC(N)=S)C=C2CCCCC21 (stereo unspecified) | 102% (active)
c1ccc(-c2nc3c(c(N4CCN(Cc5cccc6cccnc56)CC4)n2)CCC3)cc1 | 31.1% (inactive)
Cc1cc(C2=NNC(=NCc3ccco3)SC2)c(C)n1Cc1ccco1 | -40.5% (inactive)
